# Measured values reported in PubChem BioAssay (NCI).
# Compounds without any hit were thinned out: in the full panel of roughly 83,000, 20% have a hit.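 Interpretation: 100, growth as untreated; towards 0, rising growth inhibition; 0, no net growth; 0 to -100, cell death. Compounds scoring below 10 were considered active.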 A number with no mark means an inactive call. Activity calls are given as the source filed them.
# Columns and labels:
# Experiment in all cases: NCI-60 one-dose screen, 48 h (100 = growth as untreated, 0 = no growth, -100 = all killed)
# Conditions in all cases: 10 µM unless noted
# SR leukemia = system: SR leukemia
# RPMI-8226 leukemia = system: RPMI-8226 leukemia
# OVCAR-8 ovarian = system: OVCAR-8 ovarian
# OVCAR-5 ovarian = system: OVCAR-5 ovarian
# OVCAR-4 ovarian = system: OVCAR-4 ovarian
# SK-OV-3 ovarian = system: SK-OV-3 ovarian
# IGROV1 ovarian = system: IGROV1 ovarian
# OVCAR-3 ovarian = system: OVCAR-3 ovarian
# HS 578T breast = system: HS 578T breast
# NCI/ADR-RES ovarian = system: NCI/ADR-RES ovarian
# T-47D breast = system: T-47D breast
# MDA-MB-435 melanoma = system: MDA-MB-435 melanoma
# SW-620 colon = system: SW-620 colon
# HCT-116 colon = system: HCT-116 colon
# HCC-2998 colon = system: HCC-2998 colon
# KM12 colon = system: KM12 colon
# MCF7 breast = system: MCF7 breast
# BT-549 breast = system: BT-549 breast
SMILES,growth (SR leukemia),growth (RPMI-8226 leukemia),growth (OVCAR-8 ovarian),growth (OVCAR-5 ovarian),growth (OVCAR-4 ovarian),growth (SK-OV-3 ovarian),growth (IGROV1 ovarian),growth (OVCAR-3 ovarian),growth (HS 578T breast),growth (NCI/ADR-RES ovarian),growth (T-47D breast),growth (MDA-MB-435 melanoma),growth (SW-620 colon),growth (HCT-116 colon),growth (HCC-2998 colon),growth (KM12 colon),growth (MCF7 breast),growth (BT-549 breast)
COc1ccccc1N1CCN(CCn2c(=O)c3c(c4ccccc4n3C)n(C)c2=O)CC1,78%,109%,85%,111%,114%,93.6%,104%,103%,98.5%,100%,64.4%,106%,98.9%,98.4%,104%,103%,–,–
CC1CN(Cc2ccco2)C(=S)N(c2ccccc2)C1=O (configuration not stated),91.2%,88.1%,104%,105%,97%,105%,106%,106%,101%,108%,83.1%,100%,102%,88.9%,113%,99.9%,102%,–
Cc1ccc(-c2nc(/C=N/Nc3cc(C)nc4ccc(Cl)cc34)c(C)o2)cc1,0.444% (active),-48.6% (active),-88.6% (active),-65.4% (active),-90.8% (active),96.3%,-69.7% (active),-80.8% (active),-42.8% (active),-37.7% (active),-74.4% (active),-95.6% (active),-70.2% (active),-54.3% (active),-53.3% (active),-58.3% (active),–,97%
N#Cc1c(N)nc(N)nc1Nc1ccc(Br)cc1,102%,97%,101%,115%,94.5%,108%,47%,97.6%,70.1%,104%,71.4%,104%,105%,137%,110%,93.9%,61.6%,–
CC1=C(NCCN2CCCC2)C(=O)c2c(OCc3ccc(C(F)(F)F)cc3)cccc2C1=O,-15.7% (active),29.7%,77%,90.1%,84.7%,95.6%,89.1%,83.6%,87.6%,87.5%,73.6%,70.9%,83.5%,33.9%,107%,85%,59.9%,–
Nc1cc2ccncc2c2ccccc12,0.467% (active),84.1%,57.6%,76.2%,82.4%,66.2%,58.7%,75.4%,116%,53.2%,82.3%,59.8%,62.7%,38.3%,–,68.6%,51.5%,–
COc1cc(NC(N)=NCC(C)(C)COc2ccc(C(F)(F)F)cc2)cnc1C#N,49.8%,46%,81.8%,65%,65.8%,66.4%,43.9%,67.5%,31.6%,70.2%,30.3%,61.1%,69.9%,37.7%,18.9%,57.6%,32.5%,–
COc1cc(OC)c(/C=C/c2cc[n+](C)c3ccccc23)c(OC)c1,-16.8% (active),-2.59% (active),-8.8% (active),49.4%,13.6%,-10.8% (active),6.79% (active),-26.6% (active),18.8%,91.3%,–,4.33% (active),19.8%,11.4%,10%,-19.9% (active),5.4% (active),24%
O=C1C[C@H](N2C(=O)c3ccccc3S2(=O)=O)C2CO[C@@H]1O2,10.3%,91.1%,93.7%,97.5%,84.3%,98.5%,103%,86.9%,102%,98.3%,54.1%,95.7%,56.1%,42.7%,99.3%,102%,23.1%,–
Cn1cc(-c2nc(-c3c[nH]c4ccccc34)cs2)c2cccnc21,23%,14.4%,37.9%,54.4%,45.5%,38.7%,44.5%,7.04% (active),38.6%,20.4%,–,1.86% (active),32%,26.3%,54.7%,27.4%,14.7%,7.05% (active)
NC1=CSC2=N/C(=C\c3ccc(Cl)cc3)C(=O)N12,-2.29% (active),39.9%,72.3%,105%,84.1%,89.3%,79.2%,71.6%,101%,76.1%,79%,68%,71.3%,66.1%,–,89.2%,67.2%,–
CC(=O)N1CC(Nc2ccc(OC(F)(F)F)cc2)=CC1=O,25.3%,21.9%,26.1%,92.6%,87.2%,31.3%,50.3%,9.26% (active),38.9%,15.4%,26.2%,-27.2% (active),27.8%,39.2%,60.2%,23.3%,11.8%,–
Oc1ccc2c(=S)cc(-c3ccc(Br)cc3)oc2c1O,1.21% (active),-8.44% (active),-6.62% (active),67.9%,-1.04% (active),62.3%,19%,-21.7% (active),84%,-8.87% (active),2.92% (active),23.3%,5.25% (active),-22% (active),73.8%,12.9%,-31.9% (active),–
O=C1O[C@H]([C@H](O)CO)C(O)=C1O,88.5%,99.1%,97%,101%,119%,112%,104%,104%,117%,96.6%,114%,106%,87.3%,98.2%,98.3%,103%,103%,–
O=C(Nc1ccc(Oc2ccc(F)cc2)c(Cl)c1)c1cccnc1,75.1%,87.3%,98.6%,99.9%,85.2%,110%,95.4%,85.8%,91.5%,85.1%,70.6%,41.5%,92.7%,88.2%,–,76.4%,76.7%,–
Cc1cc(N/N=C/c2nc(-c3ccc(Cl)cc3)oc2C)c2cc(Cl)ccc2n1,-6.42% (active),-35.5% (active),10.4%,87.2%,-84.5% (active),100%,66.3%,-34.3% (active),73.1%,18%,77%,-29.7% (active),-69.3% (active),-47.1% (active),103%,53.6%,-86.2% (active),–
CCN(CC)CCC(=O)c1ccc(OC)c2ccccc12,-6.8% (active),8.95% (active),89.6%,91.1%,98.4%,98.3%,91.6%,109%,95.9%,98.8%,29.1%,102%,93%,88.4%,90.8%,81.8%,11.9%,–
C[C@@]1(N2C(=O)OC[C@@H]2c2ccccc2)C(=O)N([C@H](CC(=O)N2CCC(N3CCCCC3)CC2)C(=O)NCc2cccc(C(F)(F)F)c2)[C@@H]1/C=C/c1ccccc1,-38.4% (active),37.1%,89.8%,115%,66.3%,78.9%,72.1%,73.2%,66.1%,81.8%,27.4%,1% (active),58.5%,44.9%,47.3%,55.9%,25.3%,–
